Data: PubChem BioAssay AID1259336 (Sattelle Laboratory, UCL Respiratory, Division of Medicine, …, 2017)

assay: C. elegans growth inhibition, whole organism, log2 fold change (AID 1259336); conditions: anthelmintic screen, stronger effect = lower value; in the data active means log2 fold change growth below about -1.8; inactive means the rest;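 further: growth scored by imaging after five days at 20 °C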

log2 fold change growth, inactive:
CCCCCCCCCCCCCCCCOP(=O)([O-])OCC[N+](C)(C)C 0.528
COc1ccc2nc(C)cc(OCC(=O)NCc3ccccc3)c2c1 0.118
CC(=O)NC[C@H]1CN(c2ccc(-c3ccc(CNCc4cn[nH]n4)cc3)c(F)c2)C(=O)O1 0.387
Clc1ccc(CCNc2cc(-c3ccccc3)nc3ncnn23)cc1 -0.81
Cc1ccc(-c2cc(C(=O)Nc3cccnc3)c3cc(Br)ccc3n2)cc1 -0.0922
Brc1cncc(-c2cc(NCCCn3ccnc3)nc(-c3ccccc3)n2)c1 -1.17
CC(C)[C@H](Oc1cccc2ccccc12)C(=O)O 0.534
CCOc1ccc(-c2nc(CNCCc3ccc(F)cc3)cs2)cc1 0.153
Cc1[nH]n2c(=O)c3c(nc2c1-c1ccc(Cl)cc1)CCCC3 -0.182
Cc1cccnc1NC(=O)c1cccc(OCc2c(C)noc2C)c1 0.0511
O=C(C1CCN(c2nnnn2-c2ccccc2)CC1)N1CCc2ccccc2C1 -0.288
Cc1nnc(NC(=O)c2cn(-c3ccccc3)nc2-c2ccccc2C)o1 -0.302
CCc1nc2ccc(Cl)cn2c1C(=O)NCc1ccc(N2CCC(c3ccc(OC(F)(F)F)cc3)CC2)cc1 -0.0431
COc1cccc(CC(=O)N2CCC(n3c(C)nc4ccc(F)cc43)CC2)c1 0.116
COc1cccn2c(C(=O)N3CCCCC3)c(C(F)(F)F)nc12 0.258
CCCCN(CCCC)c1c(C#N)cc(S(=O)(=O)Nc2ccccc2)cc1C#N -0.631
C[C@@H](C(=O)N1CCCC1)N1CCN(S(=O)(=O)c2ccc(C(C)(C)C)cc2)CC1 0.667
O=C(Nc1cccc(-c2ccc(NCCCN3CCCC3)nc2)c1)c1ccccc1 0.467
Nc1ncnc2c1c(Cc1cccc3ccccc13)nn2CC1CCNCC1 -0.11
Cc1nc(-c2ccccn2)nc(N2CC[C@H](Cc3ccccc3)C2)c1Cl -1.52
CC(C)NCC(=O)Nc1cccc(C(=O)Nc2cccc(C(F)(F)F)c2)c1 0.0022
COc1ccc(-c2nn(C(C)C)c3ncnc(N)c23)cc1OC 0.278
Cc1cc(OCC(=O)NCc2ccccc2)c2cc(Br)ccc2n1 0.232
Cc1ncc(-c2ccnc(Nc3ccc(S(C)(=O)=O)cc3)n2)n1C(C)C 0.268
